We go through 96 molecules from PubChem BioAssay AID739 (SRMLSC, 2007).

For orientation: inhibition means the relative decrease from the control value, in per cent.

In all, about 98,000 compounds went through this assay and about 880 (0.9%) were called active. The sample as a whole holds a higher share of actives than the screen did. A number with no mark means an inactive call. Cut-off read from the data, not from the text of the source: active = inhibition above about 30%; inactive = the rest.

This experiment is described as follows: phenotypic screen on post-Golgi transport, primary screen (AID 739).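 Note: yeast cells grown in 1536-well plates; yeast grown about 18 h at 30C before absorbance read.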 The settings on record: post-Golgi transport phenotypic cell assay; at 10 µM; hits give high values.
With `CS(=O)(=O)N(CC(=O)N1CCN(Cc2ccc3c(c2)OCO3)CC1)c1ccc2c(c1)OCO2`, the inhibition was 6.95%. On to `CC1(C)Cc2c(sc3nc(SCC(=O)NCc4ccccc4)n(-c4ccccc4)c(=O)c23)CS1`, for which the inhibition is 8.61%. For `COc1ccc(C(CNC(=O)c2cccnc2SC)N2CCOCC2)cc1` (stereo unspecified), the inhibition was -3.85%. For `O=C(OCc1cn(-c2ccc(Cl)c(Cl)c2)nn1)c1ccccc1Cl`, the inhibition is -1.94%. `FC(F)Oc1ccccc1C1CC(c2ccc(Br)s2)Nc2ncnn21` (stereo unspecified): the inhibition is 39.4% (active).

Regarding `Cc1nc(Cl)c2oc3ccccc3c2n1`, the inhibition was 12.3%. Turning to `CC(CNC(=O)c1ccc(Br)o1)NC(=O)c1ccc(Br)o1` (stereo unspecified), the inhibition is 36.5% (active). For `CCNCc1cc2cc(C)ccc2[nH]c1=O`, the inhibition is 6.62%. As to `CCOC(=O)Nc1sc(C(=O)N(C)C)c(C)c1C(=O)OCC`, the inhibition was 21.1%.

As for `CC(=O)c1ccc(Cc2ncc(C(F)(F)F)cc2Cl)s1`, the inhibition is 6.38%.

As for `O=C(COC(=O)c1ccccc1NC(=O)c1ccco1)Nc1ccc2c(c1)OC(F)(F)O2`, the inhibition is -2.04%. For `Cn1cc(S(=O)(=O)N2CCN(c3ccc(F)cc3)CC2)c(=O)n(C)c1=O`, the inhibition is -6.58%. For the molecule `CCOc1ccccc1Oc1cn[nH]c1-c1ccc(OC)cc1O`, the inhibition was 80.9% (active).

As for `CCOc1cccc(C(=O)Nc2cnn(Cc3ccccc3)c2)c1`, the inhibition was 7.09%. Regarding `COc1cc(/C=N/O)cc(Br)c1OS(=O)(=O)c1ccc(C)cc1`, the inhibition was 2.99%.

Consider `CCN(CC)CCCNC(=O)CCc1ccccc1`, for which the inhibition is 3.7%.

Turning to `Cc1nonc1NC(=O)c1ccccc1Br`, the inhibition was -12.3%. Next, `CC1=CC(C)(C)N(C(=O)CSc2nnc(-c3ccccc3)o2)c2ccc(C)cc21`: 101% (active). As to `COc1ccc2[nH]cc(/C=C(/C#N)S(=O)(=O)c3ccccc3)c2c1`, the inhibition was -4.52%. On to `OC(c1ccccc1)c1nccn1Cc1ccccc1` (stereo unspecified), for which the inhibition was -6.53%. In the case of `O=C1N=C2SCCN2/C1=C\c1c(Cl)cccc1Cl`, the inhibition was -3.72%. On to `Cc1ccc(C2(C(F)(F)F)N=C3Sc4cc(C)cc(C)c4N3C(=O)N2)cc1` (stereo unspecified), for which the inhibition was 90.2% (active). For the molecule `O=C(Nc1ccc(Cl)cc1)c1ccsn1`, the inhibition is 8.05%.

For `COc1cccc(-c2nc(S(=O)(=O)c3ccccc3)c(N3CCOCC3)o2)c1`, the inhibition was -8.86%. As for `CCn1c2ccccc2c2cc(NC(=S)N3CCOCC3)ccc21`, the figure is 8.17%. Regarding `O=C(Nc1ccccc1)c1nnsc1S(=O)(=O)c1ccc(Cl)cc1`, the inhibition is 76.3% (active). In the case of `N#Cc1nc(-c2ccc(OCc3ccccc3)cc2)oc1NCCCN1CCOCC1`, the inhibition was 5.49%. As for `COc1ccc(NC(=O)/C(Cl)=C(/Cl)S(=O)Cc2ccc(C)cc2)cn1` (stereo unspecified), the figure is 107% (active). For `COC(=O)c1ccc(CSc2nncn2C)cc1`, the inhibition is 1.45%. `O=C(Nc1nnc(CCOCCOCCc2nnc(NC(=O)c3ccco3)s2)s1)c1ccco1`: the inhibition was -30.3%. Next, `CCCCN=C1N/C(=C\c2ccco2)C(=O)N1c1ccccc1`: 1.56%. Turning to `Cc1ccc(CCN2CC(C(=O)O)CC2=O)cc1` (stereo unspecified), the inhibition is -4.77%. For `CCN(CC(=O)NC1CCS(=O)(=O)C1)c1nc(-c2cccnc2)nc2ccccc12` (stereo unspecified), the inhibition is 3.37%. On to `Cc1ccc(-c2nc3ccccc3[nH]2)cc1N`, for which the inhibition is 0.67%. Regarding `CCc1c(C)sc(NC(=O)c2ccc(Br)o2)c1C(=O)OC`, the inhibition was 2.81%. `COc1ccc(-c2cc(C(F)(F)F)nc(S(C)(=O)=O)n2)cc1OC`: the inhibition is 54.9% (active).

For `COC(=O)c1cc(NC(=O)C2C3C=CC(C3)C2C(=O)O)cc(C(=O)OC)c1` (stereo unspecified), the inhibition is 2.17%. Turning to `CC1=CC(C)(C)N(C(=O)CSc2nccn2C)c2cc(C)ccc21`, the inhibition is 5.13%. As to `COc1cc(Cl)c(S(=O)(=O)N2CCN(Cc3ccc4c(c3)OCO4)CC2)cc1Cl`, the inhibition is 38.9% (active). Regarding `Cc1cc([N+](=O)[O-])c(-c2ccc(/C=N/n3cnnc3)o2)cc1Cl`, the inhibition was 99.8% (active).

As to `CC(=O)OCc1cc2cc(C)ccc2[nH]c1=O`, the inhibition is 5.81%.

For the molecule `Cc1cc(C)c2nc(NC(=O)C3CCCO3)sc2c1` (stereo unspecified), the inhibition is -4.03%. Next, `CC(C)c1ccc(NC(=O)CCN2C(=O)c3ccc([N+](=O)[O-])cc3C2=O)cc1`: -0.5%; `O=C(NC1CCCCC1)C1CCCN(S(=O)(=O)c2cccs2)C1` (stereo unspecified): -9.88%.

Regarding `Cc1c(CCO)c(=O)n(-c2ccccc2)n1S(=O)(=O)c1ccc(F)cc1`, the inhibition is -6.46%. Regarding `CC(=O)Nc1ccccc1C(=O)C(=O)Nc1ccc(F)cc1`, the inhibition was -1%. On to `Cc1ccc(OCC(O)CN2CCN(CC(O)COc3ccc(C)cc3Cl)CC2)c(Cl)c1` (stereo unspecified), for which the inhibition was 67.9% (active). Take `CCn1cc(C(=O)N2CCN(Cc3ccc4c(c3)OCO4)CC2)c2cc(OC)c(OC)cc2c1=O`: the inhibition was -1.13%. As for `FC(F)(F)COc1nc(N2CCCCC2)nc(N2CCNCC2)n1`, the inhibition was 33.5% (active). On to `COCc1[nH][nH]c(=O)c1C=Nc1ccc(F)cc1F`, for which the inhibition is 5.45%. With `CC(C)Cn1cnc2c1c(=O)n(CC(O)c1ccccc1)c(=O)n2CC(C)C` (stereo unspecified), the inhibition is 2.02%. Take `COc1ccc(C(=O)Nc2ncc3c(n2)-c2ccccc2CC3)cc1`: the inhibition was 16.5%. Take `Cc1ccc(SCC(=O)Nc2ncc(C)s2)cc1`: the inhibition is -7.09%. In the case of `CCOC(=O)N1CCC(Nc2c(NCCCN3CCN(CC)CC3)c(=O)c2=O)CC1`, the inhibition is -3.44%. With `Cc1ccc(SC(=O)COc2ccc(C)c(C)c2)cc1`, the inhibition is 35.3% (active). In the case of `O=C(CCCCCn1c(=O)[nH]c2ccccc2c1=O)NCCc1c[nH]c2ccccc12`, the inhibition is -3.35%. As to `Nc1c(-c2ccc(F)cc2)cnc2ncnn12`, the inhibition is 15.1%. Turning to `O=C1C2C3C=CC(C4CC34)C2C(=O)N1/N=C/c1ccc(-c2ccccc2[N+](=O)[O-])o1` (stereo unspecified), the inhibition is 3.37%. In the case of `COC(=O)C1CCN(CC(N)=O)CC1`, the inhibition was 0%. As to `NC(=NC(=O)c1ccccc1)N1CCOCC1`, the inhibition is -0.16%. As for `COCCNC(=O)COc1ccc(C)c(C)c1`, the inhibition was 4.17%.

For the molecule `COc1ccc(-c2cc(C(F)(F)F)nc(NCc3cccnc3)n2)cc1`, the inhibition was 10.4%. As to `CCOc1ccccc1NC(=O)Nc1cc(OC)ccc1OC`, the inhibition is 1.32%. For the molecule `COc1ccc(NC(=O)Nc2ccc3nc(C)c(C)nc3c2)cc1`, the inhibition was -7.69%. In the case of `CCCC(=O)Nc1ccc(Cl)c(NC(=O)c2ccc(Br)o2)c1`, the inhibition is 0.4%. In the case of `O=C1C=C(c2ccc(Cl)cc2)C(=O)N1Nc1ccccc1`, the inhibition is 106% (active). Take `COC(=O)C1C(=O)NCC1c1ccc(C)cc1` (stereo unspecified): the inhibition was -3.77%. As to `Cn1cc(S(=O)(=O)N2CCC(Cc3ccccc3)CC2)c(=O)n(C)c1=O`, the inhibition was 7.01%. Turning to `CCCn1nc2cc(C(=O)NCc3ccccc3)ccc2c1OCC`, the inhibition was 2.26%. For `O=C(COc1ccc(Br)cc1F)NC1CCN(Cc2ccccc2)CC1`, the inhibition is 95.3% (active). For the molecule `O=C(CCC(=O)OCc1cccc(C(=O)Oc2ccccc2)c1)Nc1cccc2ccccc12`, the inhibition was -3.63%. As for `OC(COc1cccc2ccccc12)CN1CCN(c2ccccn2)CC1` (stereo unspecified), the inhibition is 3.42%.

Consider `CCOc1ccc(OCC)c(NC(=O)CN(C)S(=O)(=O)c2cccc3nsnc23)c1`, for which the inhibition is 1.42%.

`Cc1ccc(C(=O)NNC(=O)OC(C)(C)C)c(Cl)c1`: the inhibition was -3.13%. `Cc1cc(N/C=C\C(=O)c2ccc(Cl)c(Cl)c2)no1`: the inhibition is -4.69%. For the molecule `N#Cc1nc(Cc2ccccc2)oc1NCCc1ccccc1`, the inhibition is 18.8%. For `CCN(CC)C(=O)CSc1nc2ccccc2n1CC(=O)N1CCN(c2ccccc2OC)CC1`, the inhibition is 11.2%. As for `N#Cc1nc(COc2ccc(-c3ccccc3)cc2)oc1NCc1cccnc1`, the figure is 99.8% (active); as for `c1ccc2c(CSCc3nc4ccccc4[nH]3)cccc2c1`, 4.1%; as for `O=C(NCc1ccccc1)C1CCCN(S(=O)(=O)c2cccs2)C1` (stereo unspecified), 0%. Turning to `CNS(=O)(=O)c1cnccc1N1CCN(c2cccc(C)c2)CC1`, the inhibition was -3.21%. Next, `O=C1c2ccccc2C2=Nc3ccccc3SC(c3ccccc3F)C12` (stereo unspecified): 103% (active). As for `Cn1c(Cn2nnc3ccccc32)nnc1SCC(=O)c1ccccc1F`, the figure is 11.5%; as for `COC(=O)Nc1ncc(CN2CCCCC2)s1`, -4.67%; as for `CC(C)NC(=O)C(=O)NCCN1CCN(S(=O)(=O)c2ccc(Cl)cc2)CC1`, 1.12%. In the case of `CC(NC(=O)CSc1nc2c(cc1C#N)CN(C)CC2)c1ccccc1` (stereo unspecified), the inhibition is 60.2% (active). As for `CCC(=O)Nc1cccc(NC(=O)c2cccnc2)c1`, the figure is -2.1%. With `COc1ccc(C2=NO[C@@H]3C(=O)N(Cc4ccccc4)C(=O)[C@H]23)cc1OC`, the inhibition is 6.43%. Next, `CCN1CCN(c2c(Cl)cccc2NC(=O)c2ccc(Br)o2)CC1`: 30.4% (active). For the molecule `COc1ccc(-c2ccc(Nc3ccc(S(=O)(=O)N4CCCC4)cc3)nn2)cc1OC`, the inhibition was 1.55%. Turning to `Cc1ccccc1/[N+]([O-])=C/c1ccncc1`, the inhibition was -1.29%. On to `COc1cc(OC)c(/C=N/NC(=O)c2ccc([N+](=O)[O-])cc2)cc1Br`, for which the inhibition is -4.41%. For `COc1ccc(CC(=O)Nc2ccc(-c3nnc(-c4ccc(C)cc4)o3)cc2)cc1`, the inhibition was 5.17%. Regarding `O=C(COc1ccccc1F)NC1CC1`, the inhibition was 15.2%. With `CCOc1ccc(-c2cn(S(=O)(=O)c3cccc4nsnc34)nc2N)cc1`, the inhibition is 46.9% (active). Turning to `CCc1nc2oc3ccccc3c(=O)c2c(=O)n1Cc1ccc(OC)cc1`, the inhibition was 8.05%.
